The assay addresses Concanavalin-A (Canavalia ensiformis) (UniProt P02866). The assay can be described thus: compounds binding concanavalin A lectin – biochemical, small-molecule microarray, Alexa647 label, 635 nm, artefact control for SMM control protein annotation, primary screen (AID 1127).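 Further: z combines 667 nm emission intensity with signal-to-noise across three replicate slides.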 The conditions noted are these: ConA-A647 binding fluorescence, higher = more signal.
Sequence of Concanavalin-A (Canavalia ensiformis) (P02866 whole entry, looked up): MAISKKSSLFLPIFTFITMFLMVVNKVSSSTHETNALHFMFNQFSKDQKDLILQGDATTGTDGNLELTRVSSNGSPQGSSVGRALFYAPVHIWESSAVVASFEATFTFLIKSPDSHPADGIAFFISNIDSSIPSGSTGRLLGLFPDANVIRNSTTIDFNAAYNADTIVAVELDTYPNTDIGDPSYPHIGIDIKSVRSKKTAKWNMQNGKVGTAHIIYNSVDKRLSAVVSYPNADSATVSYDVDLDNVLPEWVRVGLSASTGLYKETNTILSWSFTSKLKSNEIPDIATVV
The compound `CCCN1C(=O)[C@]2(CCS(=O)(=O)c3ccccc3)N=C(c3ccc(OCCCO)cc3)O[C@@H]2c2ccccc21` yielded a composite z-score of 0.414.
For the compound `CC(C)(C)C(=O)N[C@@H](c1ccc(Cl)cc1)[C@]1(C)C[C@H]1C1CCCCC1`, the composite z-score was 1.19.
With `COc1cc(CO)cc(I)c1O[C@H]1C=C(C(=O)NCCO)C[C@@H](N(CCN2CCOCC2)C(=O)C2CCOC2)[C@@H]1O` (stereo partly drawn), the composite z-score was -0.169.
In turn, `C[C@]1(C(=O)NC2CC2)c2ccccc2C(=O)N(Cc2cc(C(F)(F)F)cc(C(F)(F)F)c2)[C@H]1c1ccc(CO)cc1` gave a composite z-score of 0.835.
Regarding `COCCOC(=O)N1C(=O)[C@@]2(c3ccccc31)[C@H](c1ccccc1OCCO)N1[C@H](c3ccccc3)[C@H](c3ccccc3)OC(=O)[C@H]1[C@@H]2C(=O)Nc1nc2ccccc2s1`, the composite z-score stood at 1.18.
Consider `CC(=O)NCCCC[C@@H]1NC(=O)[C@@H]2C[C@H](C(=O)NCCCCCCNC(=O)CS)[C@H](c3cccc(OCCO)c3)N2C1=O`, for which the composite z-score came out at 0.914.
The result for `CCCCC(=C=CC[C@@H](O)c1ccccc1OCCO)CCO` reads -0.382; that for `C=C(COC)/C(=C/C[C@H](OC(=O)c1ccncc1)c1ccc(OCCO)cc1)c1cnc2ccccc2c1`, 1.17.
`COC(=O)[C@@]1(Cc2ccc(F)cc2)[C@@H]2[C@@H](CC(=O)[C@H]2CC(=O)C(=O)N(C)C)CN1C(=O)c1ccccc1` had a composite z-score of 1.1.
The result for `NCCCCCNC(=O)[C@@H]1C[C@@H]2C(=O)N[C@@H](Cc3ccccc3)C(=O)N2[C@@H]1c1cccc(OCCO)c1` reads 1.05.
The figure for `Cc1ccc(C(C)CC(O)C2C=CC3C(=O)N(C)C(=O)C3N2NC(=O)OC(C)(C)C)o1` (stereo not drawn) is 1.05; for `COCCOC(=O)N1C(=O)[C@@]2(c3cc(C#Cc4ccc(OC)cc4)ccc31)[C@H](c1ccc(O)cc1)N1[C@H](c3ccccc3)[C@H](c3ccccc3)OC(=O)[C@H]1[C@@H]2C(=O)NC[C@H](O)c1ccccc1` it is 1.17; for `O=C(C1N=C(c2ccc(OCCCO)cc2)N(c2ccccc2)O1)N1CCOCC1` (stereo not drawn) it is 0.488.
`O=C1O[C@@H](c2ccccc2)[C@@H](c2ccccc2)N2[C@@H](c3ccc(OCCO)cc3)[C@]3(C(=O)Nc4ccccc43)[C@@H](C(=O)NC[C@H](O)c3ccccc3)[C@H]12`: the composite z-score turned out to be 0.999.
With `O=C(O)[C@@]1(CCS(=O)(=O)c2ccccc2)COC(c2ccc(OCCCO)cc2)=N1`, the composite z-score is -0.0647.
As to `O=C1O[C@H](c2ccccc2)[C@H](c2ccccc2)N2[C@H]1[C@@H](C(=O)O)[C@]1(C(=O)Nc3ccc(C#CCCO)cc31)[C@H]2c1ccc(O)cc1`, the composite z-score was -0.161.
Consider `O=C1C2C=CC(C(O)C(c3ccccc3)c3ccccc3)N(n3cnnc3)C2C(=O)N1Cc1ccccc1` (stereo not drawn), for which the composite z-score is 1.07.
As to `CCOC(=O)C[C@H]1[C@H](OC(=O)c2ccc(C(=O)c3ccccc3)cc2)[C@@H](NC(=O)c2ccc(-c3ccccc3)cc2)c2cc(OCCCO)ccc2N1C(=O)c1ccccc1`, the composite z-score came to 0.989.
`CN1C(=O)[C@]2(Cc3ccccc3)N=C(c3ccc(OCCCO)cc3)O[C@@H]2c2ccccc21` gave a composite z-score of 0.953.
On to `CC(CO)N1C(=O)[C@@H]2C3C(=O)OCCC/C=C\[C@H]3OC23C=CCN(c2ccc4ccccc4c2)C(=O)[C@@H]13` (stereo partly drawn), for which the composite z-score was -0.172.
In the case of `Cc1ccc(S[C@]2(C(=O)NC3CC3)CC(=O)N(C3Cc4ccccc4C3)[C@@H]2c2ccc(CO)cc2)cc1`, the composite z-score was determined as 0.356.
The result for `COCCOC(=O)N1C(=O)[C@@]2(c3cc(C#CC4=CCCCC4)ccc31)[C@H](C(=O)Nc1nc3ccccc3s1)[C@H]1C(=O)O[C@H](c3ccccc3)[C@H](c3ccccc3)N1[C@@H]2c1ccc(OCCO)cc1` reads 1.03; that for `CC(C)C[C@@H]1NC(=O)[C@H]2C[C@@H](C(=O)NCCCCCCN)[C@@H](c3ccc(O)cc3)N2C1=O`, 1.18; that for `C=CCN(Cc1ccccc1)C(=O)C(c1cccs1)N(CCOCCO)C(=O)/C=C\C(=O)O` (stereo not drawn), -1.33.
Take `O=C1OCCC/C=C\[C@H]2OC34C=CCN(CCN5CCOCC5)C(=O)[C@H]3N(CCCO)C(=O)[C@@H]4C12` (stereo partly drawn): the composite z-score worked out at 0.167.
In the case of `[N-]=[N+]=NCc1ccccc1C[C@]1(C(=O)N2CCOCC2)N=C(c2ccc(OCCCO)cc2)O[C@H]1c1ccccc1N=[N+]=[N-]`, the composite z-score amounted to 1.04.
The result for `C=CCNC(=O)[C@H]1[C@@H]2C(=O)O[C@@H](c3ccccc3)[C@@H](c3ccccc3)N2[C@@H](c2ccccc2OCCO)[C@]12C(=O)Nc1ccc(C#CC3=CCCCC3)cc12` reads 1.02.
`C=CCN1C(=O)[C@@]2(O[C@@H](CCO)[C@H]([Si](C)(C)c3ccc(OC)cc3)[C@H]2C)c2cc(NC(=O)c3ccc(OC)cc3)ccc21` yielded a composite z-score of 1.03.

These data come from PubChem BioAssay.
